Screens as filed in PubChem.
Rows were chosen to be rich in hits. Some 2.1% of all compounds tested hit in one or more screens of this group.
PrP UTR inh = inhibition of PrP 5' UTR reporter expression. cell-based PrP 5' UTR mRNA reporter, plate reader. inhibition, % (no concentration beside the values). actives 0.35% (n = 340,000); in the data active = inhibition above about 52%
RN4220 kill = kills Staphylococcus aureus RN4220. actives 0.33% (n = 330,000). AID 1259311. inhibition, % (test concentration not listed). S. aureus RN4220 growth, OD600, 16 h; in the data active = inhibition above about 85%
PrPC surface inh = inhibitors of human cell surface prion protein PrPC; actives 0.43% (n = 370,000); AID 720596; inhibition, % at 13.8 µM; TR-FRET read-out; P04156; in the data active = inhibition above about 24%
PfHsp40 rescue = compounds rescuing yeast from Plasmodium falciparum HSP40 toxicity; S. cerevisiae expressing PfHsp40, growth rescue, ATP luminescence; growth rescue, % at 12.5 µM; actives 0.68% (n = 340,000); in the data active = growth rescue above about 28%, passing the limit was not always enough; inconclusive = no clear call, values can overlap the other calls;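 also: yeast W303a lacking pdr1 and pdr3 grown in galactose medium; growth measured after three days at 30 °C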
CCHF vOTU inh = blocks the CCHF virus ovarian tumor domain protease | CCHFV vOTU protease, Pep-AMC fluorescence | inhibition, % at 11.5 µM | actives 0.55% (n = 370,000); in the data active = inhibition above about 30%
ugtP null kill = kills S. aureus RN4220 lacking UgtP; S. aureus RN4220 ugtP deletion, OD600 growth, 16 h; growth inhibition, % (test concentration not listed); actives 0.54% (n = 330,000); AID 1259309; in the data active = growth inhibition above about 68%
PrP 5UTR single = prion 5' UTR mRNA inhibition, cherry-pick retest; actives 48% (n = 1,100); cell-based prion protein 5' UTR reporter, plate reader; shares compounds with PrP UTR inh; inhibition, % at 2.5 µM; in the data active = inhibition above about 54%; inconclusive = no clear call, values can overlap the other calls
Numbers stand for hits; i = inactive; ? = inconclusive; nt = no result given.

SMILES	PrP UTR inh	RN4220 kill	PrPC surface inh	PfHsp40 rescue	CCHF vOTU inh	ugtP null kill	PrP 5UTR single
CCC1SC(CC)C(=O)N(CC(=O)NCc2ccc(F)cc2)C1=O (stereo not drawn)	78.1	i	i	i	i	i	i
COc1ccc(C(=O)CC(=O)c2ccc(C(C)(C)C)cc2)cc1	57	nt	i	i	i	nt	i
O=C1c2ccccc2C(=O)N1OCc1cccc(Cl)c1	i	i	i	i	i	i	nt
Oc1[nH]c2ccccc2c1C=Nc1nccs1	nt	i	nt	nt	nt	i	nt
O=C(/C=C\Nc1ccc2c(c1)OCO2)c1ccccn1	80.5	i	i	i	i	i	77.6
Oc1ccc(Br)cc1C=NN1CCN(Cc2ccccc2)CC1	nt	i	nt	nt	nt	i	nt
CC(=O)OC1CC(OC2C(O)CC(OC3C(O)CC(OC4CCC5(C)C(CCC6C5CCC5(C)C(C7=CC(=O)OC7)CCC65O)C4)OC3C)OC2C)OC(C)C1OC1OC(CO)C(O)C(O)C1O (stereo not drawn)	96.2	nt	i	i	i	nt	89.5
C#CCOc1ccc(/C=C2/C(=O)N(c3ccc(S(N)(=O)=O)cc3)N=C2C)cc1OC	nt	nt	i	nt	i	nt	nt
Cc1ccc(C(N)=NOC(=O)C(C)c2ccc([N+](=O)[O-])cc2)cc1 (stereo not drawn)	nt	i	nt	nt	nt	i	nt
O=C(c1cnn2ccccc12)N1CCCc2ccccc21	60.4	i	i	i	i	i	i
COC(=O)c1c(C)[nH]c(C=NNc2ccccc2)c1C	nt	i	nt	nt	nt	i	nt
Cc1cc(C=NNC(=O)C(=O)NCc2ccccn2)c(C)n1-c1cccc(Br)c1	nt	i	nt	nt	nt	i	nt
CCCN1CCN(CC(=O)Nc2nnc(C)s2)CC1	52	i	i	i	i	i	i
CCN1C(=O)C2C(c3ccc(C)cc3)N3C(=O)N(c4ccc(C)cc4)C(=O)[C@@]3(Cc3ccccc3)C2C1=O (stereo partly drawn)	nt	i	nt	nt	nt	i	nt
Cc1nn(-c2ccccc2)c(C)c1/C=N/NC(=O)c1cc(-c2cccs2)[nH]n1	67.5	nt	i	i	i	nt	78.3
CCCn1c(N)c(N(CCOC)C(=O)c2ccccc2F)c(=O)[nH]c1=O	i	i	i	i	i	i	nt
Cc1c(C(=O)OCc2ccccc2)[nH]c2c1C(=O)CC(c1ccco1)C2 (stereo not drawn)	62	i	nt	i	nt	i	87
COc1cc(C=Nn2c(-c3cc(C)[nH]n3)n[nH]c2=S)cc(OC)c1OC	nt	i	nt	nt	nt	i	nt
O=[N+]([O-])c1ccc(-c2ccc(C=NNc3nc(N4CCCC4)nc(N4CCCC4)n3)o2)cc1	nt	i	nt	nt	nt	i	nt
Cc1cc(=O)oc(C)c1C(=O)N1CCN(C(c2ccccc2)c2ccccc2)CC1	72.5	i	i	i	i	i	i
CC(C)(C)c1ccccc1NC(=O)Nc1nc(C(N)c2ccccc2)cs1 (stereo not drawn)	nt	nt	i	nt	i	nt	nt
CC(=O)Nc1ccc(-c2nn[nH]n2)cc1	i	i	i	i	i	i	nt
C(=C\c1ccc2ccccc2n1)/c1ccccc1	58	i	i	i	i	i	i
CCOC(=O)COc1cccc2c(=O)n(CC(=O)NCc3ccc(F)cc3)ccc12	60.4	i	i	i	i	i	84.1
CCOc1ccc(NC(=O)Nc2cccc(C(=O)O)c2)cc1	88.0	nt	i	i	i	nt	91.0
SMILES	PrP UTR inh	RN4220 kill	PrPC surface inh	PfHsp40 rescue	CCHF vOTU inh	ugtP null kill	PrP 5UTR single
CCN(CC)c1ccc2c(cc1=O)[C@@H](NC)CCc1cc(OC)c(OC)c(OC)c1-2	80.3	nt	i	i	i	nt	81.5
OCCC1CC(O)C(O)[C@@]2(Cc3ccccc3CCO2)O1 (stereo partly drawn)	nt	i	nt	nt	nt	i	nt
Oc1ccc(Cl)cc1C=Nc1ccccc1Br	57	i	i	i	i	i	i
Cc1cc(C2CCCCC2)n(O)c(=O)c1	68.9	nt	i	?	i	nt	i
Cc1cnc(C(=O)OC(C)C(=O)Nc2ccc(Oc3ccccc3)cc2)cn1 (stereo not drawn)	90.1	i	i	i	i	i	i
CCOC(=O)c1[nH]c2c(c1C)C(=O)CC(c1ccco1)C2 (stereo not drawn)	61	i	i	i	i	i	93
CN(C)c1ccc(/C=C2\SC(N3CCCCC3)=NC2=O)cc1	56.9	i	i	i	i	i	i
CCCCCN(C(=O)CCc1cn(CCCCC)c2ccccc12)c1ccc(Oc2cccnc2)cc1	nt	nt	i	nt	i	nt	nt
O=C(CSc1nnc(-c2ccc(Br)cc2)o1)Nc1cccc(C(=O)O)c1	71.4	i	i	i	i	i	79.6
CCCS(=O)(=O)c1cnc(C2COc3ccccc3O2)nc1N (stereo not drawn)	85.7	i	i	i	i	i	82.9
Clc1ccc(Cn2ncc3c(N4CCCCC4)ncnc32)c(Cl)c1	i	i	i	i	i	i	nt
CCOc1ccc(NC(=O)c2ccccn2)cc1	61.8	i	i	i	i	i	72.2
C=C(C=O)CC1CC(O)[C@]2(C)OC3CC4OC5C[C@]6(C)O[C@]7(C)CCC8OC9C[C@]%10(C)OC%11C(C)=CC(=O)OC%11CC%10OC9C[C@@H](C)C8OC7CC6O[C@]5(C)CC5OC5C4OC3CC2O1 (stereo partly drawn)	85	nt	nt	nt	nt	nt	98
COC(=O)C1=C(c2ccc(F)cc2OCc2ccccc2)CC2CCC1N2C(=O)NCc1ccc2[nH]ccc2c1 (stereo not drawn)	nt	i	nt	nt	nt	i	nt
CN(C)C=Nc1cc(=O)[nH]c(=O)n1C	nt	i	nt	nt	nt	i	nt
COc1cc(-c2noc(C)c2/C=C/c2ccc(OC(C)=O)cc2)cc(OC)c1OC	64	nt	i	i	i	nt	85
O=c1c2ccccc2cnn1-c1nc2ccccc2[nH]1	92	i	i	i	i	i	91
CCOC(=O)c1c(C)[nH]c(C(=O)OCCOc2ccccc2C)c1C	81	i	i	i	i	i	i
Cc1ccc(Nc2ccc(C(=O)NCCc3ccccc3)cn2)cc1	i	i	i	i	i	i	nt
CC1=CC(=C2C(=O)c3ccccc3C2=O)C=C(C)N1C	i	i	i	i	i	i	nt
COP(=O)(OC)C(C=O)=NNc1ccc([N+](=O)[O-])cc1	nt	i	nt	nt	nt	i	nt
Cn1c(-c2ccccc2)cc2onc(-c3ccccc3)c2c1=O	63.5	i	i	i	i	i	i
CC(C)CC(COc1ccccc1)N1CCN(CCc2ccccc2)CCC1=O (stereo not drawn)	nt	i	nt	nt	nt	i	nt
CCOC(=O)c1cc2ccc3ccccc3c2oc1=O	i	i	i	i	i	i	nt
COc1ccc(OC)c(C2C=C(c3ccc(C)c(C)c3)Nc3nnnn32)c1 (stereo not drawn)	69	i	i	i	i	i	i
